Experimental findings from PubChem BioAssay (Tox21) are described below.

More than one record can exist for a structure, and the calls need not agree. The source made the active and inactive calls. Unless noted, the call rests on the fitted dose curve; in most records, active means well fitted curve in the direction sought with a large enough effect in the repeat runs; inconclusive means weak or mixed curves; inactive means no such curve, though single readings can be large; an effect the other way counts as inactive or inconclusive.

Test [1] can be described thus: qHTS assay to identify small molecule antagonists of the thyroid receptor (TR) signaling pathway - cell viability counter screen (AID 743064). Further: nearly all actives have a fitted effect of over 50% in size. The method, boiled down: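 Counter screen for cytotoxicity: compound plus T3 (1 nM final) on GH3.TRE-Luc cells, 23.5 h at 37 °C, then fluorescence viability readout with CellTiter-Fluor.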
Background: In qHTS, concentration-response curves come from the screen itself.

A short description of test [2]: qHTS assay to identify small molecule antagonists of the thyroid receptor (TR) signaling pathway (AID 743065). Further: nearly all actives have a fitted effect of over 55% in size. The method, boiled down:
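GH3.TRE-Luc rat pituitary cells carrying two TR response elements driving luciferase were plated for 4 h, given compound plus 1 nM T3 (final), and incubated 23.5 h at 37 C. ONE-Glo luminescence measured reporter inhibition; CellTiter-Fluor fluorescence tracked cytotoxicity.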

The subject of test [3] is thyroid hormone receptor (rat, GH3 cells). Description: qHTS assay to identify small molecule agonists of the thyroid receptor (TR) signaling pathway (AID 743066; calls by dose curve).
The target in test [4] is Estrogen receptor (Homo sapiens) (UniProt P03372). Description: qHTS assay to identify small molecule antagonists of the estrogen receptor alpha (ER-alpha) signaling pathway (AID 743069; active means well fitted curve in the direction sought with a large enough effect in the signal ratio in the repeat runs, not every such curve was filed as active; inconclusive means weak or mixed curves, or effect the other way; inactive means no such curve, though single readings can be large or run the other way; the % refers to the signal ratio). In short, it runs like this: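 Estradiol-stimulated ER-alpha-UAS-bla HEK293 cells, 18 hr compound exposure at 37C. LiveBLAzer B/G substrate, 2 hr RT, fluorescence read.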
Estrogen receptor (Homo sapiens), sequence (P03372 whole entry, looked up): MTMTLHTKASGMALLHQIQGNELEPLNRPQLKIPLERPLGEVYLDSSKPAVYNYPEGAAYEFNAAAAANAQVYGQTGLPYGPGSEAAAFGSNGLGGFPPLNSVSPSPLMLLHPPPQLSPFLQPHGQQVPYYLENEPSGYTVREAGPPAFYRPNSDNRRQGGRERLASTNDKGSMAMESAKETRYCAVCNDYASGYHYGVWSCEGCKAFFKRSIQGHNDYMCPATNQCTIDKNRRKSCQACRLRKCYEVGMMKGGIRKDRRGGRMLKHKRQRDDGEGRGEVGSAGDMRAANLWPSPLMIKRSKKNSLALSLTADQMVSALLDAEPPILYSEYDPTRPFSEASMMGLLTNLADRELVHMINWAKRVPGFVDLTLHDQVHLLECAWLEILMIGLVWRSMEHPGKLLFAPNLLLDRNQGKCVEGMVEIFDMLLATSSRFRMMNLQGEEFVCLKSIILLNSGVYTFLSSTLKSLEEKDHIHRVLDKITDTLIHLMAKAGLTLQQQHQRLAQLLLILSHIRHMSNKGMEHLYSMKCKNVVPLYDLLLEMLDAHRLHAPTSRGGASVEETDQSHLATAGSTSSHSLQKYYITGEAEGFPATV
Test [5] is described as follows: qHTS assay to identify small molecule antagonists of the estrogen receptor alpha (ER-alpha) signaling pathway - cell viability counter screen (AID 743074; calls by dose curve;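 further: HEK293 cells carrying ER-alpha-UAS-bla reporter stimulated with 17beta-estradiol; nearly all actives have a fitted effect of over 45% in size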).
Test [6] deals with Estrogen receptor (Homo sapiens) (UniProt P03372). Description: qHTS assay to identify small molecule agonists of the estrogen receptor alpha (ER-alpha) signaling pathway (AID 743075; calls by dose curve;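 further: HEK293 GripTite cells with ER-alpha and UAS-driven beta-lactamase reporter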; further: potency means the concentration at half of the fitted maximal effect).
Test [7] has the same target. The experiment in a line: qHTS assay to identify small molecule agonists of the estrogen receptor alpha (ER-alpha) signaling pathway using the BG1 cell line (AID 743079). Further: nearly all actives have a fitted effect of over 20% in size. Further: potency means the concentration at half of the fitted maximal effect. The conditions noted are these: BG1Luc4E2 cells, ERE-luciferase agonist, 22 h; activation: at 70.3 µM (top of the series) unless noted.
Test [8] is described as follows: qHTS assay to identify small molecule antagonists of the estrogen receptor alpha (ER-alpha) signaling pathway using the BG1 cell line (AID 743080; calls by dose curve;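 further: BG1 cells stimulated with 17beta-estradiol alongside compound; nearly all actives have a fitted effect of over 25% in size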). In short, it runs like this:
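Luminescence from a 4×ERE-luciferase reporter in BG1-Luc-4E2 cells served as read-out. Cells, pre-cultured 5 days in stripped-serum phenol-red-free medium, were exposed to compound with 17beta-estradiol co-stimulation for 21.5 h at 37 C.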

Test [9] is described as follows: qHTS assay to identify small molecule antagonists of the estrogen receptor alpha (ER-alpha) signaling pathway using the BG1 cell line - cell viability counter screen (AID 743081).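 Further: compound given together with 17beta-estradiol as the ER stimulus; nearly all actives have a fitted effect of over 45% in size.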
Another test addresses Aromatase (Homo sapiens) (UniProt P11511). Description: qHTS assay to identify aromatase inhibitors (AID 743083). Further: nearly all actives have a fitted effect of over 55% in size.
A short description of test [10]: qHTS assay to identify aromatase inhibitors - cell viability counter screen (AID 743084).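 Further: cells stimulated with testosterone during compound exposure; nearly all actives have a fitted effect of over 55% in size.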
Test [11] is described as follows: qHTS assay to identify small molecule that activate the aryl hydrocarbon receptor (AhR) signaling pathway - cell viability counter screen (AID 743086).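 Further: HepG2 liver cells carrying the AhR DRE luciferase reporter; nearly all actives have a fitted effect of over 45% in size.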 The method, boiled down: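 HepG2-AhR-luc (HG2L7.5c1) cells, 4000/well, were preincubated 5 h at 37C, exposed to compound in qHTS format for 24 hr at 37C, then given CellTiter-Fluor for 30 min; viability was read as fluorescence in the reporter wells.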

Test [12] addresses Peroxisome proliferator-activated receptor gamma (Homo sapiens) (UniProt P37231). The experiment in a line: qHTS assay to identify small molecule agonists of the peroxisome proliferator-activated receptor gamma (PPARg) signaling pathway (AID 743094; active means well fitted activation curve with a large enough effect in the signal ratio in the repeat runs, not every such curve was filed as active; inconclusive means weak or mixed curves, or effect the other way; inactive means no such curve, though single readings can be large or run the other way; the % refers to the signal ratio). In short, it runs like this:
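Quantitative HTS agonist mode: stable HEK293H line with UAS-beta-lactamase reporter under PPARg control, 17 h compound exposure at 37C, fluorescence after 1 h FRET substrate loading at room temperature.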

For test [13] the target is unchanged. The experiment in a line: qHTS assay to identify small molecule antagonists of the peroxisome proliferator-activated receptor gamma (PPARg) signaling pathway (AID 743191; calls by dose curve; further: nearly all actives have a fitted effect of over 30% in size). In short, it runs like this: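 GeneBLAzer PPARg UAS-bla HEK293H cells carrying a UAS-driven beta-lactamase reporter were plated at 3000 cells/well, preincubated 5 h at 37C, then given compound for 17 h at 37C; LiveBLAzer B/G FRET substrate was read after 1 h at room temperature.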

A short description of test [14]: qHTS assay to identify small molecule antagonists of the peroxisome proliferator-activated receptor gamma (PPARg) signaling pathway - cell viability counter screen (AID 743194). Further: nearly all actives have a fitted effect of over 55% in size. The conditions noted are these: Potency: co-treated with 50 nM rosiglitazone unless noted. In short, it runs like this:
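PPARg-UAS-bla HEK293H cells were plated, rested 5 h at 37 C, then treated with compounds plus rosiglitazone (50 nM final) for 17 h at 37 C; viability was then read by CellTiter-Glo luminescence after 30 min at room temperature.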

Test [15] can be described thus: qHTS assay for small molecule agonists of the antioxidant response element (ARE) signaling pathway (AID 743202; active means well fitted activation curve with a large enough effect in the signal ratio in the repeat runs, not every such curve was filed as active; inconclusive means weak or mixed curves, or effect the other way; inactive means no such curve, though single readings can be large or run the other way; the % refers to the signal ratio). The method, boiled down: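 Compounds delivered in DMSO to ARE-bla HepG2 cells (2,000 cells/well, pre-incubated 5 h) and left 16 h at 37 C. LiveBLAzer B/G FRET substrate then added for 2 h at RT before fluorescence reading.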
Test [16] can be described thus: qHTS assay for small molecule agonists of the antioxidant response element (ARE) signaling pathway - cell viability counter screen (AID 743203; calls by dose curve; further: nearly all actives have a fitted effect of over 55% in size). The method, boiled down:
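Seeded at 2,000 cells/well, ARE-bla HepG2 cells were incubated 5 hrs before compound addition. After 16 hrs of treatment at 37C with 5% CO2, CellTiter-Glo reagent was added and luminescence read 30 min later.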

The nature of test [17]: qHTS assay for small molecule activators of the heat shock response signaling pathway - cell viability counter screen (AID 743209). Further: nearly all actives have a fitted effect of over 50% in size. The method, boiled down: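 First, HSE-bla HeLa cells were seeded at 1500 cells/well and kept overnight at 37 C. Next, compounds were pinned in and incubated 5 h. After the FRET substrate step, CellTiter-Glo was added and luminescence read 30 min later.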

The nature of test [18]: qHTS assay for small molecule activators of the heat shock response signaling pathway (AID 743210; active means well fitted activation curve with a large enough effect in the signal ratio in the repeat runs, with a control signal flat, not every such curve was filed as active; inconclusive means weak or mixed curves; the % refers to the signal ratio;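 further: HeLa cells with beta-lactamase reporter driven by heat shock elements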). The method, boiled down:
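Reporter gene assay: HeLa cells stably bearing an HSE-bla construct, compound treatment 5 h at 37 C, LiveBLAzer substrate 2.5 h at RT, fluorescence intensity.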

In test [19] the target is Aryl hydrocarbon receptor (Homo sapiens) (UniProt P35869). Description: qHTS assay to identify small molecule that activate the aryl hydrocarbon receptor (AhR) signaling pathway (AID 743085). Further: nearly all actives have a fitted effect of over 15% in size. Further: potency means the concentration at half of the fitted maximal effect.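 On activation: HG2L7.5c1 human HepG2 liver cells with stably integrated DRE-driven firefly reporter.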 The method, boiled down:
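Measured in HG2L7.5c1 cells: CellTiter-Fluor signal (30 min incubation, 37C) for viability, then luciferase luminescence (30 min, room temperature). Compound contact time was 24 h at 37C, following a 5 h pre-incubation.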

Aryl hydrocarbon receptor (Homo sapiens), sequence (P35869 whole entry, looked up): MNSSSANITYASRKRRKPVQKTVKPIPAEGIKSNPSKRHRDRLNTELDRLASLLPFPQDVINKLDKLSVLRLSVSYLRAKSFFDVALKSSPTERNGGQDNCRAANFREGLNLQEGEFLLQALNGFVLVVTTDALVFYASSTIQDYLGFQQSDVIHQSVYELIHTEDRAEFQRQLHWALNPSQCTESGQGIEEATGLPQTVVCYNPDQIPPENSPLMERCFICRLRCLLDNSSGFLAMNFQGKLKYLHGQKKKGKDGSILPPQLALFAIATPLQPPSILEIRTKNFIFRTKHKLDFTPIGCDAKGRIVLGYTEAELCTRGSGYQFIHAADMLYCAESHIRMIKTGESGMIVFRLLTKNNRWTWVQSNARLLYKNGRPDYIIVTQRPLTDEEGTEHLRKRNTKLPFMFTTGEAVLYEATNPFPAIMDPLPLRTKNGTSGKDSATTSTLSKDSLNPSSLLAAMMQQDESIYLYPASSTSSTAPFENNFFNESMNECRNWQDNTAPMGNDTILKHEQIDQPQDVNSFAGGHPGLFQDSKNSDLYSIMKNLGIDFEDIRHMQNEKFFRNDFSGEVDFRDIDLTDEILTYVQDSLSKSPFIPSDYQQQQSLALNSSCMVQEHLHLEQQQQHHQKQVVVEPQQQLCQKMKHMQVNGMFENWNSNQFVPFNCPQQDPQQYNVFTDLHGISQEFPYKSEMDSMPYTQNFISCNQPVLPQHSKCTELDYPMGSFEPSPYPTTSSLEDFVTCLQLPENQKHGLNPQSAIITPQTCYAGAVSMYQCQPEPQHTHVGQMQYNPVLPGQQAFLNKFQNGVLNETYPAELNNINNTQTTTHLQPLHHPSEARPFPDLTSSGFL
Aromatase (Homo sapiens), sequence (P11511 whole entry, looked up): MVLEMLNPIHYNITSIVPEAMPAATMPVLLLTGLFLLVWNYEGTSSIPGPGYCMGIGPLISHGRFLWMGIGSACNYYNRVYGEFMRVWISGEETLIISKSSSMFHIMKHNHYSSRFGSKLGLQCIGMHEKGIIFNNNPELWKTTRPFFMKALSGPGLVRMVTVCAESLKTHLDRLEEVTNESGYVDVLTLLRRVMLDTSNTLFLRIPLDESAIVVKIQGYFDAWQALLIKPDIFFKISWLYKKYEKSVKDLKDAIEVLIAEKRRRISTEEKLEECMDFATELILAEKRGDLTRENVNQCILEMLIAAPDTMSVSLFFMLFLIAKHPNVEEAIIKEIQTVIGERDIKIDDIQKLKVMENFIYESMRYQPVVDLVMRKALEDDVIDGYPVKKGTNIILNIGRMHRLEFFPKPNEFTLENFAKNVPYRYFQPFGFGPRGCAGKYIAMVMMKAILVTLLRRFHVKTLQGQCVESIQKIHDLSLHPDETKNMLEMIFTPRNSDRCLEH
Peroxisome proliferator-activated receptor gamma (Homo sapiens), sequence (P37231 whole entry, looked up): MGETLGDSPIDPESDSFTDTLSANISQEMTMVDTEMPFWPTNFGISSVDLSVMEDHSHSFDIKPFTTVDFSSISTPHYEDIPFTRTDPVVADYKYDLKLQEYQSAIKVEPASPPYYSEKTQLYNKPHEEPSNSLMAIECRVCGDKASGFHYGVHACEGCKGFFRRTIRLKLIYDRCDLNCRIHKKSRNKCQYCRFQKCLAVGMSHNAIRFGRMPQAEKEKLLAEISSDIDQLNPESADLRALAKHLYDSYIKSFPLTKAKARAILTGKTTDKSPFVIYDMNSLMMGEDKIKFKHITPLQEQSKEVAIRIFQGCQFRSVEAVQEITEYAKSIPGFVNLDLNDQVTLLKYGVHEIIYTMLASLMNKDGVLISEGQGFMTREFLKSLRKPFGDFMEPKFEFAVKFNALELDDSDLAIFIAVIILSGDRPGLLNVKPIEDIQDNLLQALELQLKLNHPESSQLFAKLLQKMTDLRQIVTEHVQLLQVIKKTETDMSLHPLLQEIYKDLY

Take `O=[N+]([O-])/N=C1\NCCN1Cc1ccc(Cl)nc1`: the Potency result in test [1], in [2], in [3], in [4], in [5] and in [6] was “inactive” throughout. For the same molecule, the Potency result (in test [7]; in [8]; in test [9]; with Aromatase (Homo sapiens); in test [10]; in test [11]) was “inactive” throughout. In addition, the Potency result in test [12], in test [13], in [14], in test [15], in [16] and in [17] was “inactive” each time. The Potency entry in [18] is “inactive”.
Consider `Clc1cccc(C(Cl)(Cl)Cl)n1`, for which the Potency result in [1], in [2], in test [3], in test [4], in test [5] and in [6] was “inactive” throughout. The Potency result (in test [7]; in [8]; in test [9]; in the test with Aromatase (Homo sapiens); in test [10]; in test [11]) was “inactive” in each case. Further, the Potency entry in [12], in [13], in [14], in [15], in test [16] and in test [17] was “inactive” each time. The Potency result in [18] is “inactive”.
`CCCCOCCOC(C)=O`: the Potency result in test [1], in test [2], in test [3], in test [4], in [5] and in test [6] was “inactive” in each case. In addition, the Potency entry (in test [7]; in [8]; in test [9]; with Aromatase (Homo sapiens); in [10]; in test [19]) was “inactive” each time. For the same molecule, the Potency entry in test [11], in test [12], in test [14], in test [15], in [16] and in test [17] was “inactive” in each case. The Potency result in test [18] is “inactive”.
For the molecule `CCCCOC(=O)COC(=O)c1ccccc1C(=O)OCCCC`, the Potency entry in [1], in test [2], in [3], in [4], in test [5] and in test [6] was “inactive” in each case. In addition, the Potency entry (in test [7]; in test [8]; in test [9]; in the test with Aromatase (Homo sapiens); in test [10]; in [19]) was “inactive” in each case. The Potency entry in test [11], in test [12], in test [13], in [14], in test [15] and in test [16] was “inactive” each time. For the same molecule, the Potency entry in test [17] and in [18] was “inactive” throughout.
For `CC1(C)Cc2cccc(O)c2O1`, the Potency result in [1], in [2], in test [3], in test [4], in test [5] and in test [6] was “inactive” each time. In addition, the Potency result (in test [7]; in [8]; in test [9]; in the test with Aromatase (Homo sapiens); in test [10]; in test [19]) was “inactive” throughout. Further, the Potency entry in test [11], in test [12], in test [13], in [14], in test [15] and in [16] was “inactive” throughout. Also, the Potency result in test [17] and in test [18] was “inactive” throughout.
Regarding `CC(C)COC(=O)c1ccccc1C(=O)OCC(C)C`, the Potency result in [1], in test [2], in test [3], in test [4], in [5] and in [8] was “inactive” in each case. Also, the Potency entry (in [9]; with Aromatase (Homo sapiens); in test [10]; in test [19]; in test [11]; in test [12]) was “inactive” in each case. Also, the Potency entry in test [13], in [14], in test [15], in test [16], in [17] and in [18] was “inactive” in each case. Also, the Potency in test [6] was 13.8 nM [inconclusive] (active) and inactive; in test [7] it was 21.7 µM (active).
In the case of `S=c1[nH]c2ccccc2[nH]1`, the Potency result (in test [1]; in test [2]; in test [3]; in [5]; in test [9]; in the test with Aromatase (Homo sapiens)) was “inactive” each time. Moreover, the Potency result in test [10], in test [11], in test [12], in test [13], in test [14] and in test [16] was “inactive” in each case. For the same molecule, the Potency entry in test [17] and in test [18] was “inactive” each time. Besides, in test [19], the Potency is 68.6 µM (active).
